Measurements reported in PMC4336329 (PLoS ONE, 2015).
The campaign covered roughly 310,000 compounds. About 14,000 (4.5%) showed an effect of 50% or more. The effect is printed as a negative number. This is one part of a sample in which strong results are shown more often than they occur.

Biological target: human ether-à-go-go-related gene (hERG) potassium channel (human, UniProt Q12809)
Assay: primary screen, population patch clamp on CHO cells stably expressing hERG; higher = less effect of the substance
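Note: peak tail current of the secondary pulse compared with the same well before compound.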

Sequence of human ether-à-go-go-related gene (hERG) potassium channel (Q12809 whole entry, looked up): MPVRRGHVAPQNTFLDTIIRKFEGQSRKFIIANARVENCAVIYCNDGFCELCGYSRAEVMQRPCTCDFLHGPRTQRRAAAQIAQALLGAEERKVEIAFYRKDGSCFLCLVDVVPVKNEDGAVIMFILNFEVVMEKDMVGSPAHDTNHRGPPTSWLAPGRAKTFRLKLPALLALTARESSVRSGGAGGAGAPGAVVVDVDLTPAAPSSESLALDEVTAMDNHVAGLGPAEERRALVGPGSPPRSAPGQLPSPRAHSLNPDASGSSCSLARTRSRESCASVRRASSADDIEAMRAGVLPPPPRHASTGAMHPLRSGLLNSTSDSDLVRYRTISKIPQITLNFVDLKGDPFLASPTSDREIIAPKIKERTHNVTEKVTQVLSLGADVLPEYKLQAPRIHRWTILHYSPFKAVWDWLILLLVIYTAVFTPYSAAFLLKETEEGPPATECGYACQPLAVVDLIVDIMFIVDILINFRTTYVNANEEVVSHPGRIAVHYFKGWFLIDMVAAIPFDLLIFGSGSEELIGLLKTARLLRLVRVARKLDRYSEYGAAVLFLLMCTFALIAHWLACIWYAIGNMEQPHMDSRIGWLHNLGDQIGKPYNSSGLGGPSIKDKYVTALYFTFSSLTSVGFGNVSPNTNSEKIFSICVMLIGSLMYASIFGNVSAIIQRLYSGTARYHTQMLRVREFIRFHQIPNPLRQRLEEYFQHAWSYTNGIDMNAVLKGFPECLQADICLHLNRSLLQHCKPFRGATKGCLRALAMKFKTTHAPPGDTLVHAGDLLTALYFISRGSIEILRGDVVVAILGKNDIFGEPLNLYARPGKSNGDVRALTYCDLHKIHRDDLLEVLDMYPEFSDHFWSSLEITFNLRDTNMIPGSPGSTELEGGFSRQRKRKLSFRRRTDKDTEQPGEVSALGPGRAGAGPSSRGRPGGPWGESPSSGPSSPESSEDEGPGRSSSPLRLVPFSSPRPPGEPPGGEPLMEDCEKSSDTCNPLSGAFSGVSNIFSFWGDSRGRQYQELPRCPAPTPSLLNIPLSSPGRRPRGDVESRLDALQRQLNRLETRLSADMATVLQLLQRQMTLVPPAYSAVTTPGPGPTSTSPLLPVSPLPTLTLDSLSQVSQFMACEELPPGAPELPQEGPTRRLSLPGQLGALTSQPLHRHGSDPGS

| SMILES | hERG current change (%, negative = inhibition) at 10uM [%] |
| --- | --- |
| COc1ccc(CN2CCN(S(=O)(=O)c3ccccc3)CC2)c(OC)c1OC | 3.14 |
| O=C(/C=C/c1cccc([N+](=O)[O-])c1)NCCSCc1ccco1 | -29.5 |
| CC(C)(C)NC(=O)C(c1ccc(O)cc1)N(C(=O)Cn1nnc(-c2ccc(F)cc2)n1)c1ccccc1F (stereo not drawn) | -1.66 |
| COc1cccc(CCNCc2ccc(SC)cc2)c1.O=C(O)C(=O)O | -67.7 |
| CC(C)n1nc(C(=O)NNC(=O)c2ccncc2)c2ccccc2c1=O | 3.56 |
| Fc1ccccc1-c1[nH]ncc1-c1nnnn1-c1ccccc1 | 5.39 |
| O=C(CCCCCn1c(SCc2ccncc2)nc2ccccc2c1=O)NCc1ccco1 | -86 |
| CCc1ccc(CN2CCCC(CNC(=O)c3cccc(OC)c3OC)C2)cc1 (stereo not drawn) | -54.1 |
| CCOC(=O)C1CCCN(C2CCN(Cc3nc(Cc4ccccc4)no3)CC2)C1 (stereo not drawn) | -60.3 |
| O=C(CSc1nc2ccccc2c(=O)n1Cc1ccco1)NCc1ccco1 | -65.4 |
| CCOCc1nnc(NC(=O)CSCc2ccccc2)s1 | -1.7 |
| c1ccc(-n2c(-c3ccncc3)nnc2N2CCOCC2)cc1 | 16.9 |
| Cc1nc([N+](=O)[O-])c(NCCO)n1Cc1ccccc1 | 8.23 |
| CC(C)(CNC(=O)c1cccc(NS(=O)(=O)c2ccc(Br)cc2)c1)N1CCOCC1 | -33.7 |
| O=C1NN(c2ccc(Br)cc2)C(=O)/C1=C\c1ccc(O)cc1O | 30.2 |
| CS(=O)(=O)N(CC(=O)N1CCN(c2ccccc2)CC1)c1cccc(Br)c1 | -19.2 |
| CCOC(=O)/C=c1\s/c(=C\c2ccc(C(F)(F)F)cc2)c(=O)n1CC(=O)NCc1ccco1 | 5.47 |
| O=C(N/N=C1\C(=O)c2cccc3cccc1c23)c1ccc(O)cc1 | 8.35 |
| CCC(CC)NCc1ccc2c(c1)c1ccccc1n2CC.O=C(O)C(=O)O | -28.5 |
| Cc1ccc(-c2nc(CS(=O)CC(=O)N3CCN(c4ccccc4)CC3)c(C)o2)cc1 (stereo not drawn) | -31.3 |
| CCOc1ccc2nc(C)cc(Nc3ccc4c(c3)OCCO4)c2c1.Cl | -72.4 |
| CN(C)c1c(F)cc(-c2nn[nH]n2)cc1F | 12.9 |
| COc1cc(OC)c(OC)cc1CN1CCN(C(=O)Cc2ccccc2)CC1.O=C(O)C(=O)O | 5.5 |

| SMILES | hERG current change (%, negative = inhibition) at 10uM [%] |
| --- | --- |
| N#Cc1ccc(Oc2ccc(NC(=O)C3CC=CCC3C(=O)O)cc2)cc1 (stereo not drawn) | 12.9 |
| COc1ccc(/C=C/CN2CCN(CC(C)C)C(CCO)C2)cc1 (stereo not drawn) | -52.2 |
| O=[N+]([O-])c1ccc(N2CCN(S(=O)(=O)c3ccccc3)CC2)cc1NCc1cccnc1 | 1.8 |
| COc1ccc(C(=O)CCC(=O)N2CCN(c3ccc([N+](=O)[O-])cc3)CC2)cc1 | -63.8 |
| CCOC(=O)c1c(C)[nH]c(C(=O)COC(=O)c2ccccn2)c1C | -17 |
| COc1ccccc1N1CCN(C(=O)CSc2nc(N)cc(=O)[nH]2)CC1 | 6.2 |
| Cc1ccc(NCc2nnc(SCCN3CCCCC3)n2CC2CCCO2)c(C)c1 (stereo not drawn) | -58.5 |
| CCC(C(=O)OC(C)C(=O)Nc1ccc(Cl)cn1)c1ccccc1 (stereo not drawn) | 0.842 |
| Nn1cnnc1SCC(=O)Nc1ccc(C2CCCCC2)cc1 | 12.5 |
| O=C(CCS(=O)(=O)c1cccc2nonc12)Nc1cccc2c1CCCC2 | 4.5 |
| O=C(NCC1CCCO1)c1c(O)c2cccc3c2n(c1=O)CC3 (stereo not drawn) | 10.4 |
| COc1ccc2cc1Oc1ccc(cc1)CC1c3c(cc(OC)c4c3Oc3cc5c(cc3O4)CCNC5C2)CCN1C (stereo not drawn) | 0.681 |
| Cc1cc(C)cc(NC(=O)CCCn2nc(C)c3c(C)n(-c4ccccc4)nc3c2=O)c1 | -4.07 |
| Nc1cccc(C(=O)Nc2cccc3ncccc23)c1 | 23.8 |
| Fc1ccccc1-c1nc2c(s1)CCc1onc(-c3ccc(Br)cc3)c1-2 | 11.4 |
| COc1ccc(C(=O)Nc2ccc(N3CCN(C(C)=O)CC3)cc2)cc1[N+](=O)[O-] | 11.7 |
| O=C(NCCc1ccc(F)cc1)c1cccs1 | 10.4 |
| FC(F)(F)c1cccc(-c2nc3nc(Cl)c(Cl)nc3[nH]2)c1 | 30.4 |
| COc1cc(CCCN[C@H](CN)Cc2ccccc2)cc(OC)c1OC | -4.22 |
| CCn1c(SCC(=O)N/N=C(\C)c2ccncc2)nnc1-c1ccc(C)cc1 | -20.6 |
| Cl.Fc1ccc(Cn2nnnc2C(c2ccc(Cl)cc2)N2CCSCC2)cc1 (stereo not drawn) | -1.72 |
| O=C(NC1CCCC1)c1cc(S(=O)(=O)N2CCOCC2)c(Cl)cc1Cl | -8.15 |
| O=C(CN1CCC(c2nc3ccccc3s2)CC1)NCc1cccs1 | -37.2 |

| SMILES | hERG current change (%, negative = inhibition) at 10uM [%] |
| --- | --- |
| Cc1ccc2nc(C)c3c(c2c1)SCC3 | -27.4 |
| COc1ccc(S(=O)(=O)N2CCN(CC(=O)Nc3cc(C(F)(F)F)ccc3Cl)CC2)cc1 | -4.6 |
| CN(C)CCNc1oc(/C=C/c2ccccc2)nc1C#N | -29.2 |
| CC1=NN(C(=O)c2ccccc2Cl)C(O)(c2cccnc2)C1 (stereo not drawn) | 17.8 |
| O=C(c1ccccc1)N1CCN(C(=O)c2ccc(OC(F)(F)F)cc2)CC1 | -62.8 |
| O=C(c1ccc2c(c1)OCO2)C1CCCN(C(=O)NCc2ccccc2)C1 (stereo not drawn) | -14.3 |
| O=[N+]([O-])c1ccc(N2CCN(S(=O)(=O)c3ccccc3)CC2)c2cccnc12 | -76.8 |
| CCOc1ccccc1C(=O)OCC(=O)NCCNC(=O)COC(=O)c1ccccc1OCC | 5.95 |
| CS(=O)(=O)N(Cc1ccccc1)c1ccc(C(=O)Nc2ccccc2Sc2ccccc2)cc1 | 1.8 |
| Cc1cccc(/C=C2\Sc3ccc(C(=O)N4CCOCC4)cc3N(C)C2=O)c1 | -40.7 |
| CCS(=O)(=O)N1CCN(Cc2c[nH]c3ccccc23)CC1.O=C(O)C(=O)O | 5.44 |
| Cc1cc(Cl)cc(C)c1OCCOCCNCc1ccccc1.O=C(O)C(=O)O | -52.4 |
| O=C(NCc1ccc(F)cc1)c1c2c(nc3ccccc13)CCC2 | -21.1 |
| COc1cccc(OCc2ccc(Cl)cc2)c1C#N | 19.6 |
| CCOC(=O)N1CCN(CCC(=O)c2ccc(Cl)cc2)CC1.Cl | -40.9 |
| CCOc1ccc(N2CC(C(=O)Nc3ccccc3F)CC2=O)cc1 (stereo not drawn) | -13.5 |
| COCc1cc(CN2CCN(CCCc3ccccc3)C(CCO)C2)ccc1OC (stereo not drawn) | -66.1 |
| Cc1ccc(CN2CCN(Cc3ccccc3F)CC2)cc1.O=C(O)C(=O)O | -12.2 |
| CCCNC(=O)C1(CC2CC(c3ccccc3)=NO2)CCN(C(=O)C2CCCC2)CC1 (stereo not drawn) | -41.8 |
| Cc1c(C(=O)NCCSCc2ccc(F)cc2)cnn1-c1ccc(Cl)cc1 | -34.6 |
| O=[N+]([O-])c1ccc(/C=C/c2ccc3ccccc3n2)cc1 | 5.95 |
| Cc1c(C(=O)N2CCN(c3ccccc3F)CC2)sc2ncn(CC(=O)N3CCOCC3)c(=O)c12 | -3.64 |
| COCc1c(C(=O)OCC(=O)NCCc2ccc(S(N)(=O)=O)cc2)oc2ccccc12 | -0.489 |

| SMILES | hERG current change (%, negative = inhibition) at 10uM [%] |
| --- | --- |
| Cc1ccc(-n2c(=O)[nH]cc(C(=O)Nc3ccc4c(c3)OCCO4)c2=O)cc1C | -5.33 |
| CC(=O)O[C@H]1CC[C@@]2(C)C(CCC3C2CC[C@]2(C)OC(=O)CCC32)C1 (stereo partly drawn) | -10.7 |
| CC(C)(C)n1nnnc1C(c1ccc2ncccc2c1)N1CCSCC1 (stereo not drawn) | -18.1 |
| COc1ccc(CN(C)CC(=O)c2c(N)n(Cc3ccccc3)c(=O)n(C)c2=O)c(OC)c1 | -66.1 |
| Cc1cccc(CNc2ncnc3ccc(-c4ccoc4)cc23)c1 | -12.4 |
| O=C(c1cccc(S(=O)(=O)N2CCCC2)c1)N1CCN(c2ccccc2)CC1 | -13 |
| COc1cc(/C=C(\C#N)c2nn(CCO)c(N)c2C#N)cc(OC)c1OC | 12.5 |
| O=C(NCCCN1CCOCC1)c1cc(-c2cccs2)on1 | -15.7 |
| CCN(CC)CCCN=Cc1c(-c2ccccc2)[nH]n(-c2nc3ccccc3s2)c1=O | -78.2 |
| O=C(CCC(=O)N1CCN(c2ccccc2F)CC1)c1ccc(F)cc1 | -35.4 |
| Cc1cc(NC(=O)c2ccc(Cl)cc2)n(-c2ccccc2)n1 | -1.41 |
| CC(=O)n1cc([C@@H]2C=C(C(=O)NCc3ccccc3)O[C@H](OCCCCO)C2)c2ccccc21 | -78.3 |
| Cc1ccc(NC(NC(=O)c2ccccc2[N+](=O)[O-])C(Cl)(Cl)Cl)cc1 (stereo not drawn) | -5.27 |
| Cc1ccc(-c2nnc3sc(-c4ccncc4)nn23)cc1 | -41.4 |
| Cc1oc(-c2ccc(Cl)cc2)nc1CN1CCC(C(=O)NCc2cccnc2)CC1 | -65.9 |
| C/C(=N\NC(=O)c1cccc(N/N=C(\C)c2ccc([N+](=O)[O-])cc2)c1)c1ccc([N+](=O)[O-])cc1 | 1.39 |
| CCOC(=O)c1cccc(COC(=O)c2cccc(-c3nnc(-c4ccccc4)o3)c2)c1 | -2.94 |
| COc1ccc(S(=O)(=O)N(CC(=O)NCc2cccnc2)C2CCCCC2)cc1OC | -12.7 |
| CN(CCCC(=O)Nc1ccc(OC(F)F)cc1)S(=O)(=O)c1ccc(F)cc1 | -71.3 |
| CCNC(=O)CC1SC(=Nc2ccc(Cl)cc2)N(CC)C1=O (stereo not drawn) | -0.837 |
| COc1cccc(N2CCN(C(=O)c3oc4ccccc4c3NC(=O)Cc3ccc(OC)c(OC)c3)CC2)c1 | -14.1 |
